Conditions in all cases: concentration: 1 μM,replicates: in singlicate; n = 1
The subject of assay [1] is ADCK4.
Assay [2] deals with AKT1.
For assay [3], the system named is AKT2.
In assay [4] the test system is AKT3.
The test system of assay [5] is ALK.
The test system of assay [6] is T1, AMPK-alpha1.
T1 construct: gene PRKAA1

The subject of assay [7] is T2, AMPK-alpha2.
T2 construct: gene PRKAA2

Assay [8] has as its system ANKK1.
In assay [9] the test system is T3, ARK5.
T3 construct: gene NUAK1

The subject of assay [10] is T4, ASK1.
T4 construct: gene MAP3K5

For assay [11], the system named is T5, ASK2.
T5 construct: gene MAP3K6

Assay [12] concerns AURKA.
Assay [13] concerns AURKB.
Assay [14] has as its system AURKC.
Assay [15] relates to AXL.
In assay [16] the test system is T6, BIKE.
T6 construct: gene BMP2K

Assay [17] deals with BLK.
For assay [18], the system named is BMPR1A.
The subject of assay [19] is BMPR1B.
In assay [20] the test system is BMPR2.
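Note: KINOMEscan kinase panel screen.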

For the compound `Cn1ccc2ncnc(Oc3ccc(NC(=O)Nc4ccnc(C(F)(F)F)c4)c(Cl)c3)c21`, the “%Inh” value in assay [1] is reported as 4%; in assay [2], 7%; in assay [3], 0%; in [4] it was 0%; in assay [5] it was 0%; in assay [6], 0%. Further, the “%Inh” value is recorded as 0% in assay [7]; 0% in assay [8]; 2% in assay [9]; 0% in assay [10]; 0% in [11]; 18% in [12]. In addition, the “%Inh” value in assay [13] came out at 34%; in assay [14] it was 0%; in assay [15], 12%; in assay [16], 0%; in assay [17] it was 0%; in assay [18], 0%. Further, the “%Inh” value in assay [19] amounted to 6%; in assay [20], 0%.

Turning to `O=C1NCCc2[nH]c(-c3ccncc3)cc21`, the “%Inh” value worked out at 0% in assay [1]; 0% in [2]; 0% in assay [3]; 0% in assay [4]; 0% in assay [5]; 6% in assay [6]. For the same compound, the “%Inh” value in assay [7] is 0%; in assay [8], 10%; in assay [9], 0%; in [10], 40%; in assay [11] it was 0%; in assay [12] it was 28%. For the same compound, the “%Inh” value turned out to be 0% in assay [13]; 11% in assay [14]; 8% in assay [15]; 33% in assay [16]; 15% in assay [17]; 27% in assay [18]. Also, the “%Inh” value is 92.9% in assay [19] and 43% in assay [20].

Take `CS(=O)(=O)c1cccc(CNc2nc(Nc3ccc4c(c3)[C@@H]3C[C@@H]4CNC3=O)ncc2C(F)(F)F)c1`: the “%Inh” value in assay [1] was found to be 0%; in [2] it was 0%; in [3], 0%; in [4], 0%; in assay [5], 0%; in [6] it was 37%. Besides, the “%Inh” value in [7] was found to be 28%; in assay [8], 22%; in [9], 94.6%; in assay [10], 0%; in assay [11], 0%; in assay [12], 99.4%. Also, the “%Inh” value was determined as 95.7% in assay [13]; 73% in assay [14]; 93.2% in assay [15]; 96.2% in [16]; 30% in assay [17]; 0% in assay [18]. Further, the “%Inh” value in [19] and in [20] was 0% each time.

Regarding `Cc1n[nH]c2cc(Nc3ccnc(Nc4cccc(CN5CCOCC5)c4)n3)ccc12` [GW682569], the “%Inh” value in assay [1] was 97.1%; in assay [2], 0%; in [3], 0%; in [4], 0%; in assay [5], 16%; in assay [6], 0%. Moreover, the “%Inh” value is 0% in assay [7]; 17% in [8]; 0% in assay [9]; 0% in assay [10]; 0% in assay [11]; 98.9% in assay [12]. For the same compound, the “%Inh” value in [13] amounted to 55%; in assay [14], 93.5%; in assay [15], 35%; in assay [16] it was 98.1%; in assay [17], 0%; in assay [18] it was 0%. Also, the “%Inh” value in assay [19] is 87%; in [20], 6%.

On to `Cn1ccc2ncnc(Oc3ccc(NC(=O)Nc4cccc(C(F)(F)F)c4)c(F)c3)c21`, for which the “%Inh” value in [1] was determined as 0%; in assay [2] it was 23%; in assay [3], 0%; in [4] it was 0%; in [5], 20%; in [6], 0%. The “%Inh” value in assay [7] was 0%; in assay [8], 0%; in assay [9], 5%; in [10], 5%; in assay [11], 0%; in assay [12] it was 5%. The “%Inh” value in assay [13] is recorded as 88%; in assay [14] it was 65%; in [15], 87%; in assay [16], 18%; in [17] it was 22%; in [18], 0%. In addition, the “%Inh” value in [19] and in assay [20] was 0% in each case.

Regarding `COc1cccc(C2=C(Nc3cccc(Cl)c3)C(=O)NC2=O)c1` [SB-341556], the “%Inh” value in assay [1] is reported as 0%; in assay [2], 0%; in [3], 0%; in assay [4], 0%; in [5], 32%; in [6], 0%. Moreover, the “%Inh” value in [7] is on record as 0%; in [8] it was 0%; in assay [9], 0%; in assay [10], 5%; in assay [11], 22%; in [12], 0%. For the same compound, the “%Inh” value in assay [13] worked out at 15%; in [14], 3%; in [15], 12%; in [16], 34%; in [17], 72%; in assay [18] it was 0%. The “%Inh” value in assay [19] and in [20] was 0% in each case.

On to `O=C(Nc1cccc(C(F)(F)F)c1)c1cccc(Oc2ccc3nccn3n2)c1`, for which the “%Inh” value is recorded as 0% in assay [1]; 0% in assay [2]; 17% in assay [3]; 1% in assay [4]; 0% in assay [5]; 8% in assay [6]. In addition, the “%Inh” value in assay [7] is 84%; in [8], 0%; in [9], 0%; in assay [10], 5%; in assay [11], 21%; in assay [12] it was 5%. Also, the “%Inh” value in [13] stood at 9%; in assay [14] it was 6%; in [15], 31%; in assay [16], 15%; in assay [17], 6%; in assay [18], 0%. Also, the results for the “%Inh” value in assay [19] and in [20] were 12% and 21%, respectively.

Take `CCOC(=O)N1CCC(n2cnc(-c3ccc(F)cc3)c2-c2ccnc(N)n2)CC1` [SB-219952]: the “%Inh” value amounted to 20% in [1]; 7% in assay [2]; 0% in assay [3]; 24% in assay [4]; 0% in [5]; 99.8% in [6]. The “%Inh” value in [7] worked out at 4%; in [8] it was 0%; in [9], 0%; in [10] it was 0%; in assay [11], 0%; in assay [12] it was 19%. The “%Inh” value in [13] came to 37%; in assay [14] it was 19%; in assay [15], 19%; in [16] it was 4%; in [17] it was 1%; in [18], 10%. Moreover, the “%Inh” value is 0% in assay [19] and 22% in [20].

(Values after publication PMC5540273 (PLoS ONE, 2017).)
